Measured values published in PubChem BioAssay.
Several values for one entry are separate records, joined by “and”; a condition that tells them apart may be missing. Equal entries are not always repeated. Activity calls are given as the source filed them.

Tests used:
[1] = compound effects on lung adenocarcinoma cell viability – A549, calcein-AM fluorescence, 48 h, basal, profiling panel (AID 1162); conditions: higher = more signal
[2] = compound effects on differentiated 3T3-L1 adipocyte viability – cell-based, 3T3-L1 adipocytes, calcein-AM fluorescence, 48 h, basal, profiling panel (AID 1163); conditions: 3T3-L1 adipocytes viability, higher = more signal
[3] = compound effects on hepatocellular carcinoma cell viability – HepG2, calcein-AM fluorescence, 48 h, basal, profiling panel (AID 1164); conditions: higher = more signal
[4] = compound effects on multiple myeloma cell viability – MM1S, calcein-AM fluorescence, 48 h, basal, profiling panel (AID 1165); conditions: higher = more signal
[5] = calcein-AM signal in unstimulated myeloma cells – cell-based, calcein-AM fluorescence, 48 h, PK04 Diversity Set, profiling panel (AID 1166); conditions: RPMI8226 myeloma viability, higher = more signal;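 note: cells grown under basal conditions without added stimulus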
[6] = JC-1 mitochondrial signal, unstimulated HepG2 cells – cell-based, JC-1 fluorescence, 24 h, 100 nL compound, profiling panel (AID 1167); conditions: HepG2 mitochondrial potential, higher = more signal
[7] = JC-1 mitochondrial signal, unstimulated adipocytes – cell-based, JC-1 fluorescence, 3T3-L1 adipocytes, 24 h, 100 nL compound, profiling panel (AID 1168); conditions: JC-1 mitochondrial fluorescence, higher = more signal, called active from +8 up or from −8 down
[8] = JC-1 mitochondrial signal, unstimulated myeloma cells – cell-based, JC-1 fluorescence, RPMI8226, 24 h, 100 nL compound, profiling panel (AID 1169); conditions: JC-1 mitochondrial potential fluorescence, higher = more signal
[9] = JC-1 mitochondrial signal, unstimulated MM1S myeloma – cell-based, JC-1 fluorescence, 24 h, 100 nL compound, profiling panel (AID 1170); conditions: MM1S mitochondrial potential, higher = more signal
[10] = resazurin metabolic signal in A549 cells – cell-based, resazurin fluorescence, 24 h, PK04 Diversity Set, profiling panel (AID 1171); conditions: A549 viability, higher = more signal, called active from +8 up or from −8 down
Note: test concentration not given here.

| Compound | z-score [1] | z-score [2] | z-score [3] | z-score [4] | z-score [5] | z-score [6] | z-score [7] | z-score [8] | z-score [9] | z-score [10] |
| --- | --- | --- | --- | --- | --- | --- | --- | --- | --- | --- |
| C=CCN(CCCCC)C(=O)C1N(C(C)(C)CO)C(=O)C2C(C(=O)O)C3C=CC21O3 (stereo not given) | -0.777 and -0.44 | -0.472 and -0.0106 | 0.174 and -0.209 | 0.369 and -0.0102 | -0.187 and -0.148 | -0.66 and -1.15 | 0.044 (inactive) and -0.845 (inactive) | 0.776 and 0.876 | 0.861 and 0.681 | 0.0106 (inactive) and -0.0941 (inactive) |
| C=CCN(Cc1ccccc1)C(=O)C1N(C(C)(C)CO)C(=O)C2C(C(=O)O)C3C=CC21O3 (stereo not given) | -0.535 and -0.297 | -0.355 and 0.134 | -1.11 and 0.0167 | 0.0296 and 1.03 | 0.0867 and -0.103 | -0.955 and -0.123 | 0.0762 (inactive) and -0.264 (inactive) | 0.248 and 0.652 | -0.16 and -0.15 | -0.363 (inactive) and 0.344 (inactive) |
| C[C@@]1([C@@H](NC(=O)Cc2ccccc2)c2ccc(-c3ccccc3)cc2)C[C@H]1C1CCCCC1 | -2.72 and -1.23 and -1.42 | 0.765 and -0.0714 and -0.863 | -2.87 and -0.861 and -0.802 | -2.91 and -1.81 and -2 | -4.81 and -1.41 and -1.24 | -3.9 and -0.895 and 0.848 | 0.111 (inactive) and -0.332 (inactive) and -1.75 (inactive) | -0.936 and -0.586 and -0.431 | -1.71 and 0.0165 and -1.06 | -0.609 (inactive) and 3.96 (inactive) and -0.816 (inactive) |
| COC(=O)C1=C2N(Cc3ccccc3)C(C)=C(C(=O)OC)[C@@H](c3ccccc3)N2C(=O)[C@](O)(C(=O)OC)C1 | -0.104 and 1.11 | 0.387 and -1.41 | -0.102 and 0.511 | -0.397 and -0.107 | -1.16 and 0.38 | 0.574 and 0.276 | -0.0488 (inactive) and -0.394 (inactive) | -0.848 and 0.573 | 0.127 and 0.0283 | 1.83 (inactive) and -0.59 (inactive) |
| CC(C)OC(=O)C=C1C[C@@H](c2ccccc2)O[C@@H](c2ccccc2)O1 | 0.604 and -0.204 | 0.211 and 0.24 | 1.57 and 0.805 | -1.8 and -3.29 | -0.192 and -1.79 | 1.06 and -0.0936 | 0.383 (inactive) and 1.71 (inactive) | -0.374 and -0.422 | -2.57 and -3.36 | 1.28 (inactive) and 0.255 (inactive) |
| CCOC(=O)[C@H](CC(C)C)NC(=O)CCC1CC(OC(=O)NCc2cccc3ccccc23)CC2(CCCC(COC(=O)NCc3ccccc3)O2)O1 (stereo not given in full) | 0.531 | -0.172 | -0.435 | 0.184 | 0.0523 | 2.45 | 0.472 (inactive) | 0.0897 | -0.717 | 0.586 (inactive) |
| C=CCN(CCCC)C(=O)C1N(c2c(Cl)cccc2CO)C(=O)C2C(C(=O)O)C3C=CC21O3 (stereo not given) | -0.313 and -0.498 | 1.21 and 1.63 | -1.25 and -0.852 | 0.96 and 0.468 | -0.497 and -0.251 | -1.04 and -0.518 | -0.291 (inactive) and 0.159 (inactive) | 0.0487 and -0.0566 | 0.488 and 0.599 | -0.822 (inactive) and -0.0069 (inactive) |
| C=CCN(Cc1ccccc1)C(=O)C1N(c2c(Cl)cccc2CO)C(=O)C2C(C(=O)O)C3C=CC21O3 (stereo not given) | 1.45 and -0.228 | 0.38 and 0.802 | 1.07 and 0.0456 | 2.15 and 0.815 | 0.381 and -0.937 | 0.992 and -1.25 | 1.53 (inactive) and -0.0316 (inactive) | -0.817 and -0.0516 | 1.03 and 0.278 | 2.19 (inactive) and -0.851 (inactive) |
| C=CCN(CCCCC)C(=O)C(c1cccs1)N(CCOCCO)C(=O)/C=C\C(=O)O (stereo not given) | 0.457 and 0.414 | 0.314 and -0.158 | 0.341 and 0.976 | 1.85 and 1.71 | 0.025 and 0.586 | 0.69 and -0.139 | 1.03 (inactive) and 0.45 (inactive) | 0.0935 and -0.719 | -0.512 and 0.0846 | -0.186 (inactive) and -0.954 (inactive) |
| C=CCN(CCCC)C(=O)C(c1cccs1)N(C(=O)/C=C\C(=O)O)c1c(Cl)cccc1CO (stereo not given) | -0.163 and -0.667 | 0.441 and 0.526 | -0.934 and -0.809 | 1.43 and 1.51 | -0.097 and -0.435 | -0.25 and -0.417 | -0.96 (inactive) and 0.0799 (inactive) | 0.819 and 1.04 | -0.153 and -0.712 | -0.352 (inactive) and 0.397 (inactive) |
| C=CCN(CCCC)C(=O)C1N(CCCCCCO)C(=O)C2C(C(=O)O)C3C=CC21O3 (stereo not given) | -0.835 and -0.441 | 0.221 and -0.0736 | -1 and -0.393 | 0.62 and 1.32 | 0.646 and -0.44 | -0.253 and -0.939 | 0.051 (inactive) and -0.617 (inactive) | 0.221 and 0.855 | -0.00969 and -0.273 | -0.59 (inactive) and -0.439 (inactive) |
| CCN1C(=O)[C@H]2[C@H]3[C@H](O)[C@H](O)CC(=NOC[C@@H](O)COCc4ccco4)[C@@H]3CC[C@H]2C1=O | 0.107 and -0.737 | -0.233 and 1.1 | -0.417 and -0.814 | 0.0026 and 0.228 | -1.35 and -1.38 | -0.48 and -0.487 | -0.844 (inactive) and -0.925 (inactive) | 0.0424 and 0.122 | 0.104 and 0.0266 | -0.767 (inactive) and -1.14 (inactive) |
| CCC[C@@H]1C[C@@]1(CCC)[C@@H](NC(=O)c1ccc(-c2ccccc2)cc1)c1cccc(Cl)c1 | -2.26 and 0.247 | -0.882 and -0.867 | -2.12 and 1.52 | -2.16 and -0.143 | -2.94 and -1.06 | -0.93 and 2.74 | -0.723 (inactive) and 0.883 (inactive) | -0.256 and 0.137 | -0.647 and -1.16 | 2.06 (inactive) and 0.608 (inactive) |
| C=C[C@@H](OC)[C@H](O)c1ccc(OC)c(O)c1 | -0.72 and 0.387 | 1.21 and 1.57 | -1.02 and 0.209 | -1.16 and 0.905 | -1.3 and 0.14 | -0.782 and 0.179 | -1.44 (inactive) and 0.912 (inactive) | -0.205 and -0.346 | -0.297 and 1 | -0.693 (inactive) and 0.835 (inactive) |
